In the first assay the target is Rho-associated protein kinase 2 (Homo sapiens) (UniProt O75116). The following applies: at 0.1 µM.
Ribosomal protein S6 kinase alpha-1 (Homo sapiens), sequence (Q15418 whole entry): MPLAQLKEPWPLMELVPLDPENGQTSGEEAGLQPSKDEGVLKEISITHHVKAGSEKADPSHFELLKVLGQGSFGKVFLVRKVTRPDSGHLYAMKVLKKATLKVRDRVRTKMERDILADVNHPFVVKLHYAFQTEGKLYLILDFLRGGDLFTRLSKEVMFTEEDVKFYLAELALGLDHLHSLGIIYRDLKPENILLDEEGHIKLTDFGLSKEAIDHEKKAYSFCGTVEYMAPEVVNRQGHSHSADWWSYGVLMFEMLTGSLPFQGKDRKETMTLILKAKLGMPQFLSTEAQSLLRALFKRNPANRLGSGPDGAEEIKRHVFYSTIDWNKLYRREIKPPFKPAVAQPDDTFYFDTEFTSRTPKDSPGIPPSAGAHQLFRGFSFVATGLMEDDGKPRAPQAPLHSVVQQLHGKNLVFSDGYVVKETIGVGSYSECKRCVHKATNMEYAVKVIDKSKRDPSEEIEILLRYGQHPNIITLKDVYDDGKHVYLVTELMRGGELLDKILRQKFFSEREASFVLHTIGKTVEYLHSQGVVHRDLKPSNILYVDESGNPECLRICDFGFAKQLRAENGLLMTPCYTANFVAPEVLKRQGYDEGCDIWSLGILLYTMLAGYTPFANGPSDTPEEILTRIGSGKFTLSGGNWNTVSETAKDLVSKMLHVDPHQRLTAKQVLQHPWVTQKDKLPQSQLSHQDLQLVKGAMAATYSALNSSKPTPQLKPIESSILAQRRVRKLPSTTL
Rho-associated protein kinase 2 (Homo sapiens), sequence (O75116 whole entry, looked up): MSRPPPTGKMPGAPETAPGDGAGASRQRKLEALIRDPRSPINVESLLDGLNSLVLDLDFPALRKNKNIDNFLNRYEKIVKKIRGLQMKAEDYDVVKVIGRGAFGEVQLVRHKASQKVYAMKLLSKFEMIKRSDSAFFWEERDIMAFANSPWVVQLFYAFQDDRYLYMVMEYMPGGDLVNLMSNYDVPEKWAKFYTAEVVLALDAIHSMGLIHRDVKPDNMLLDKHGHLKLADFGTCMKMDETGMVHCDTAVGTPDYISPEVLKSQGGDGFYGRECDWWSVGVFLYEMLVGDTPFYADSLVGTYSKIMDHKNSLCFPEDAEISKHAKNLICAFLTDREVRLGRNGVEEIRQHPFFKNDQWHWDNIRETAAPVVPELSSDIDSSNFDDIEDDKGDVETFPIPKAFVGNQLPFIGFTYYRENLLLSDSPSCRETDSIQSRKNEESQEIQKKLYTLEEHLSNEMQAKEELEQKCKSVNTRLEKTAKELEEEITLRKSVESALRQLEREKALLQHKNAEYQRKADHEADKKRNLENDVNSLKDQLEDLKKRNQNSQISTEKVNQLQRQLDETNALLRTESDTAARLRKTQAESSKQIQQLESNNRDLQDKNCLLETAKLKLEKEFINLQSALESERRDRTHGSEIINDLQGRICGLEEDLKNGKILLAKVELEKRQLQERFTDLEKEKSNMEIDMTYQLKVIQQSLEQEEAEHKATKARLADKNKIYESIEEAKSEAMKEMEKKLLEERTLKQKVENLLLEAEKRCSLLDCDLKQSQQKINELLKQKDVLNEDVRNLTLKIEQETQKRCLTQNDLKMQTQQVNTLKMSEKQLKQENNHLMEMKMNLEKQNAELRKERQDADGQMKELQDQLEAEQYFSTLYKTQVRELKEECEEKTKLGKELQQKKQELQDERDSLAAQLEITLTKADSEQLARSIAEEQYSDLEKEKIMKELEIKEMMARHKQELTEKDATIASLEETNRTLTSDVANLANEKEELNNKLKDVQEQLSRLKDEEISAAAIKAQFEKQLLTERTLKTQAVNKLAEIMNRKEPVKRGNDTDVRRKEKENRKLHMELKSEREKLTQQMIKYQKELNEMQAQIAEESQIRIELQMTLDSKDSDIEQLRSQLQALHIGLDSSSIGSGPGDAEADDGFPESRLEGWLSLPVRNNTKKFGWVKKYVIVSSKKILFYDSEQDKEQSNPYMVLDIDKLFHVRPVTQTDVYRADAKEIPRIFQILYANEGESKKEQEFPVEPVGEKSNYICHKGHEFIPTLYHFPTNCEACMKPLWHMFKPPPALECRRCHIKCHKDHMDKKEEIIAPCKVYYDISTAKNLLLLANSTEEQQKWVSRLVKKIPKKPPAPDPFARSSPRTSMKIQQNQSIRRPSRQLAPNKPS
Turning to `Cc1ccc(O)cc1Nc1ccnc2cc(-c3ccccn3)ccc12`, the inhibition (usually the relative decrease from the control value, in per cent) was determined as 2.07%.
Turning to `COC(=O)c1sc(-n2cnc3cc(OC)c(OC)cc32)cc1OCc1ccccc1C(F)(F)F`, the inhibition is 1.69%.
With `CC(=O)Nc1cccc(C#Cc2cncnc2Nc2ccc(OCc3cccc(F)c3)c(Cl)c2)c1`, the inhibition is 0.44%.
`Fc1cccc(COc2ccc(Nc3ncnc4sc(-c5ccco5)cc34)cc2Cl)c1`: the inhibition was determined as 3.35%.
For `COc1cc2ncn(-c3cc(OCc4ccccc4C(F)(F)F)c(C(=O)N(C)C)s3)c2cc1OC`, the inhibition is -0.35%.
Consider `COc1cc2c(cc1Nc1nc(Nc3ccsc3C(N)=O)c3cc[nH]c3n1)N(C(=O)CN(C)C)CCC2(C)C`, for which the inhibition amounted to 29.2%.
Consider `Nc1ncc(-c2cccc(S(N)(=O)=O)c2)c2scc(-c3ccc(F)c(Cl)c3)c12`, for which the inhibition was determined as 2.98%.
For the molecule `O=C(Nc1n[nH]c2cc(-c3ccc(F)cc3)ccc12)C1CC1`, the inhibition was found to be 7.81%.
With `Cc1cccc(Nc2ncc(-c3ccccc3)o2)c1`, the inhibition was determined as 2.08%.
Take `CCCN(CCS(C)(=O)=O)Cc1ccc(-c2ccc3ncnc(Nc4ccc(OCc5cccc(F)c5)c(Cl)c4)c3c2)o1`: the inhibition amounted to 1.92%.
`N#Cc1c(NC(=O)CN2CCOCC2)sc2c1CCCC2`: the inhibition is 5.37%.

Another assay shares this target. To be noted: at 1 µM.
`Cc1cccc2c1NC(=O)/C2=N\Nc1ccc(S(N)(=O)=O)cc1`: the inhibition was determined as 1.59%.
On to `Clc1ccc(-c2nn3ncccc3c2-c2ccnc(Nc3ccccc3)n2)cc1`, for which the inhibition was 3.84%.
Consider `COc1ccc(-c2cc(-c3c[nH]nc3-c3ccccn3)ccn2)cc1`, for which the inhibition was 7.92%.
With `NS(=O)(=O)c1ccc(Nc2ncc(-c3ccccc3)o2)cc1`, the inhibition worked out at 8.55%.
The same measure, in the same setting: for `c1ccc(-c2nc3n(c2-c2ccc4c(c2)OCO4)CCC3)nc1` the value was 5.37%.
With `N#Cc1c(NC(=O)c2ccc(F)cc2)sc2c1CCCC2`, the inhibition was found to be 2.62%.
In the case of `CC(C)COC(=O)c1ccc2c(c1)/C(=C/Nc1ccc(S(N)(=O)=O)cc1)C(=O)N2`, the inhibition is 43.9%.
`Cc1ccc2c(-c3ccnc(Nc4ccccc4)n3)c(-c3ccc(F)cc3)nn2n1`: the inhibition was 2.45%.
Regarding `CS(=O)(=O)CCNCc1ccc(-c2ccc3ncnc(Nc4ccc(OCc5ccccc5)c(C(F)(F)F)c4)c3c2)o1`, the inhibition amounted to 2.3%.
As to `O=C(O[C@H]1CN[C@H](C#Cc2cc3ncnc(Nc4ccc(Cc5ccccc5)cc4)c3s2)C1)N1CCOCC1`, the inhibition was 2.51%.
With `COc1ccc2[nH]c3c4[nH]c5ccc(OC)cc5c4c4c(c3c2c1)C(=O)NC4=O`, the inhibition came out at 16.6%.
As to `COc1ccc2c(-c3ccnc(Nc4cccc(OC(F)(F)F)c4)n3)cnn2n1`, the inhibition turned out to be 8.15%.
Regarding `CN1CCC(n2cnc(-c3ccc(F)cc3)c2-c2ccnc(N)n2)CC1`, the inhibition is 5.69%.
On the same count and under the same terms, with `CN(C)CCOc1ccc(-c2nc(-c3ccncc3)c(-c3ccc4c(c3)CC/C4=N\O)[nH]2)cc1` the figure was 4.22%; with `COc1cc(N2CCN(C(C)C)CC2)ccc1Nc1nc(Nc2ccc(F)cc2C(N)=O)c2cc[nH]c2n1`, 29.1%.
For `CNC(=O)c1cncc(/C=C/c2ccccc2Cl)c1`, the inhibition amounted to 6.36%.
Consider `[O-][S+]1CCN(Cc2ccc(-c3ccc4ncnc(Nc5ccc(OCc6cccc(F)c6)c(Cl)c5)c4c3)o2)CC1`, for which the inhibition is 5.33%.
Turning to `COc1ccc(-c2nn3ncccc3c2-c2ccnc(Nc3ccc4c(c3)OCCO4)n2)cc1`, the inhibition was determined as 1.51%.
`FC(F)(F)c1cccc(-c2nn3ncccc3c2-c2ccnc(Nc3ccc4c(c3)OCCO4)n2)c1`: the inhibition stood at 1.32%.
On to `CNC(=O)c1cc(-c2ccc(F)cc2)cc(-c2ccc(S(=O)(=O)N3CCCC3)cc2)c1N`, for which the inhibition was found to be 2.18%.
On to `CNC(=O)c1cccc(C#Cc2cncnc2Nc2ccc(OCc3cccc(F)c3)c(Cl)c2)c1`, for which the inhibition worked out at 4.37%.
Consider `CCOc1ccc2c(-c3ccnc(Nc4cccc(C(F)(F)F)c4)n3)cnn2n1`, for which the inhibition was -0.05%.
Regarding `CC(C)(CO)CNC(=O)c1ccc2c(c1)/C(=N/Nc1ccc(S(N)(=O)=O)cc1)C(=O)N2`, the inhibition amounted to 10.3%.
In the case of `Cc1ccc(O)cc1Nc1ccnc2cc(-c3ccccn3)ccc12`, the inhibition is 0.33%.
In the case of `COC(=O)c1sc(-n2cnc3cc(OC)c(OC)cc32)cc1OCc1ccccc1C(F)(F)F`, the inhibition came out at 1.32%.
For the molecule `CC(=O)Nc1cccc(C#Cc2cncnc2Nc2ccc(OCc3cccc(F)c3)c(Cl)c2)c1`, the inhibition was 0.1%.
Same read-out and setting: for `Fc1cccc(COc2ccc(Nc3ncnc4sc(-c5ccco5)cc34)cc2Cl)c1` the value was 4.12%; for `COc1cc2ncn(-c3cc(OCc4ccccc4C(F)(F)F)c(C(=O)N(C)C)s3)c2cc1OC`, 1.56%; for `COc1cc2c(cc1Nc1nc(Nc3ccsc3C(N)=O)c3cc[nH]c3n1)N(C(=O)CN(C)C)CCC2(C)C`, 72.1%.
Regarding `Nc1ncc(-c2cccc(S(N)(=O)=O)c2)c2scc(-c3ccc(F)c(Cl)c3)c12`, the inhibition turned out to be 2.92%.
With `O=C(Nc1n[nH]c2cc(-c3ccc(F)cc3)ccc12)C1CC1`, the inhibition was 9.75%.
Same read-out and setting: with `Cc1cccc(Nc2ncc(-c3ccccc3)o2)c1` the figure was 3.95%.
On to `CCCN(CCS(C)(=O)=O)Cc1ccc(-c2ccc3ncnc(Nc4ccc(OCc5cccc(F)c5)c(Cl)c4)c3c2)o1`, for which the inhibition came out at 2.01%.
As to `N#Cc1c(NC(=O)CN2CCOCC2)sc2c1CCCC2`, the inhibition was 3.55%.

The next assay addresses Ribosomal protein S6 kinase alpha-1 (Homo sapiens) (UniProt Q15418). The following applies: at 0.1 µM.
With `Cc1cccc2c1NC(=O)/C2=N\Nc1ccc(S(N)(=O)=O)cc1`, the inhibition is 1.09%.
Consider `Clc1ccc(-c2nn3ncccc3c2-c2ccnc(Nc3ccccc3)n2)cc1`, for which the inhibition is 1.56%.
With `COc1ccc(-c2cc(-c3c[nH]nc3-c3ccccn3)ccn2)cc1`, the inhibition worked out at 2.73%.
`NS(=O)(=O)c1ccc(Nc2ncc(-c3ccccc3)o2)cc1`: the inhibition worked out at 2.44%.
With `c1ccc(-c2nc3n(c2-c2ccc4c(c2)OCO4)CCC3)nc1`, the inhibition was found to be 4.98%.
Regarding `N#Cc1c(NC(=O)c2ccc(F)cc2)sc2c1CCCC2`, the inhibition was 1.41%.
Consider `CC(C)COC(=O)c1ccc2c(c1)/C(=C/Nc1ccc(S(N)(=O)=O)cc1)C(=O)N2`, for which the inhibition stood at 6.23%.
Regarding `Cc1ccc2c(-c3ccnc(Nc4ccccc4)n3)c(-c3ccc(F)cc3)nn2n1`, the inhibition is 1.84%.
Take `CS(=O)(=O)CCNCc1ccc(-c2ccc3ncnc(Nc4ccc(OCc5ccccc5)c(C(F)(F)F)c4)c3c2)o1`: the inhibition turned out to be 0.89%.
On to `O=C(O[C@H]1CN[C@H](C#Cc2cc3ncnc(Nc4ccc(Cc5ccccc5)cc4)c3s2)C1)N1CCOCC1`, for which the inhibition was determined as 1.51%.
As to `COc1ccc2[nH]c3c4[nH]c5ccc(OC)cc5c4c4c(c3c2c1)C(=O)NC4=O`, the inhibition is 53.9%.
On the same count and under the same terms, with `COc1ccc2c(-c3ccnc(Nc4cccc(OC(F)(F)F)c4)n3)cnn2n1` the figure was 2.26%; with `CN1CCC(n2cnc(-c3ccc(F)cc3)c2-c2ccnc(N)n2)CC1`, 1.08%.
For the molecule `CN(C)CCOc1ccc(-c2nc(-c3ccncc3)c(-c3ccc4c(c3)CC/C4=N\O)[nH]2)cc1`, the inhibition was determined as 2.14%.
The same measure, in the same setting: for `COc1cc(N2CCN(C(C)C)CC2)ccc1Nc1nc(Nc2ccc(F)cc2C(N)=O)c2cc[nH]c2n1` the value was 22%.
Consider `CNC(=O)c1cncc(/C=C/c2ccccc2Cl)c1`, for which the inhibition is 0.85%.
Same read-out and setting: for `[O-][S+]1CCN(Cc2ccc(-c3ccc4ncnc(Nc5ccc(OCc6cccc(F)c6)c(Cl)c5)c4c3)o2)CC1` the value was 2.31%; for `COc1ccc(-c2nn3ncccc3c2-c2ccnc(Nc3ccc4c(c3)OCCO4)n2)cc1`, -0.25%; for `FC(F)(F)c1cccc(-c2nn3ncccc3c2-c2ccnc(Nc3ccc4c(c3)OCCO4)n2)c1`, 1.14%.
On to `CNC(=O)c1cc(-c2ccc(F)cc2)cc(-c2ccc(S(=O)(=O)N3CCCC3)cc2)c1N`, for which the inhibition is 0.9%.
As to `CNC(=O)c1cccc(C#Cc2cncnc2Nc2ccc(OCc3cccc(F)c3)c(Cl)c2)c1`, the inhibition came out at 1.04%.
Consider `CCOc1ccc2c(-c3ccnc(Nc4cccc(C(F)(F)F)c4)n3)cnn2n1`, for which the inhibition is -0.89%.
Turning to `CC(C)(CO)CNC(=O)c1ccc2c(c1)/C(=N/Nc1ccc(S(N)(=O)=O)cc1)C(=O)N2`, the inhibition worked out at 0.63%.
For `Cc1ccc(O)cc1Nc1ccnc2cc(-c3ccccn3)ccc12`, the inhibition came to 1.44%.
`COC(=O)c1sc(-n2cnc3cc(OC)c(OC)cc32)cc1OCc1ccccc1C(F)(F)F`: the inhibition came out at 0.68%.
On to `CC(=O)Nc1cccc(C#Cc2cncnc2Nc2ccc(OCc3cccc(F)c3)c(Cl)c2)c1`, for which the inhibition came to 0.12%.
For `Fc1cccc(COc2ccc(Nc3ncnc4sc(-c5ccco5)cc34)cc2Cl)c1`, the inhibition worked out at 2.09%.
In the case of `COc1cc2ncn(-c3cc(OCc4ccccc4C(F)(F)F)c(C(=O)N(C)C)s3)c2cc1OC`, the inhibition was -0.72%.
Turning to `COc1cc2c(cc1Nc1nc(Nc3ccsc3C(N)=O)c3cc[nH]c3n1)N(C(=O)CN(C)C)CCC2(C)C`, the inhibition was 23.2%.
Same read-out and setting: with `Nc1ncc(-c2cccc(S(N)(=O)=O)c2)c2scc(-c3ccc(F)c(Cl)c3)c12` the figure was 2.93%.
For the molecule `O=C(Nc1n[nH]c2cc(-c3ccc(F)cc3)ccc12)C1CC1`, the inhibition was determined as 6.62%.
Turning to `Cc1cccc(Nc2ncc(-c3ccccc3)o2)c1`, the inhibition was 2.35%.
Consider `CCCN(CCS(C)(=O)=O)Cc1ccc(-c2ccc3ncnc(Nc4ccc(OCc5cccc(F)c5)c(Cl)c4)c3c2)o1`, for which the inhibition worked out at 1.36%.
Regarding `N#Cc1c(NC(=O)CN2CCOCC2)sc2c1CCCC2`, the inhibition was determined as 2.13%.

Values taken from ChEMBL document CHEMBL1961873, “Compounds: GSK PKIS; Assays: Nanosyn kinase panel” (2012).
